Results published in PubChem BioAssay (NCATS).
Several values for one entry are separate records, joined by “and”; a condition that tells them apart may be missing. Equal values may be shown once. Records with an inconclusive call do not appear. Entries that show only a call come without a potency. Unmarked numbers belong to inactive results. Activity calls are given as the source filed them. Calls come from the whole dose curve; as a rule, active = well fitted curve in the direction sought with a large enough effect; inconclusive = small, poorly fitted or top-dose-only effect, or another doubt; inactive = no such curve, though single readings can be large; an effect the other way counts as inactive or inconclusive.

What was measured:
[1] = target: Cellular tumor antigen p53 (Homo sapiens) (UniProt P04637); assay: Primary qHTS for small molecule compounds that upregulate eGFP-tagged delta133p53alpha (in N-terminal) cells. (AID 2060322); conditions: NCI-H358 eGFP-delta133p53alpha fluorescence, 24 h; activation: active compounds read high;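 note: cells pre-induced with doxycycline then dosed without doxycycline; nearly all actives have a fitted effect of over 75% in size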
Cellular tumor antigen p53 (Homo sapiens), sequence (P04637 whole entry, looked up): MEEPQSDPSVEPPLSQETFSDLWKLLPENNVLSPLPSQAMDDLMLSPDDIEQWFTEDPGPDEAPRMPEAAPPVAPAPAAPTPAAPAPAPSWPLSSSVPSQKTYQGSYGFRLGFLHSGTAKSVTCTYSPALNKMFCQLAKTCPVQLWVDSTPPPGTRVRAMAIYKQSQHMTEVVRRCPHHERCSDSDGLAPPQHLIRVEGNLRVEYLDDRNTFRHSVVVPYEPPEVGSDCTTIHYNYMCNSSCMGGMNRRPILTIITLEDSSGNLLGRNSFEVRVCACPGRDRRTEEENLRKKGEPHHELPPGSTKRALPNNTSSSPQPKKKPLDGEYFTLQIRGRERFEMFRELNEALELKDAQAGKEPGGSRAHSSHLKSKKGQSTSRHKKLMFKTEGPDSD
Method in brief: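 NCI-H358 cells pre-induced 24 h with 10 ng/ml doxycycline for eGFP-delta133p53alpha, plated dox-free and exposed 24 h at 37C to titrated compounds. Fixed, Hoechst-stained; gated GFP peak intensity by laser scanning cytometry, normalized to DMSO (0%) and 57.5 uM 5-azacytidine (100%).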

[2] = target: Aldehyde dehydrogenase, mitochondrial (Homo sapiens) (UniProt P05091); assay: qHTS for Inhibitors of the Aldehyde Dehydrogenase Family (ALDH2) Primary screen (AID 2061308); conditions: ALDH2 enzyme inhibition qHTS, 1536-well; series mostly up to 56 µM; note: nearly all actives have a fitted effect of over 55% in size
[3] = target: Retinaldehyde dehydrogenase 3 (Homo sapiens) (UniProt P47895); assay: qHTS for Inhibitors of the Aldehyde Dehydrogenase Family (ALDH1A3) Validation screen (AID 2061312); conditions: ALDH1A3 enzyme inhibition qHTS validation, fluorescence; series mostly up to 84.7 µM; note: nearly all actives have a fitted effect of over 45% in size; note: potency is the fitted concentration of half-maximal effect
[4] = target: Retinaldehyde dehydrogenase 3 (Homo sapiens) (UniProt P47895); assay: qHTS for Inhibitors of the Aldehyde Dehydrogenase Family (ALDH1A3) Primary screen (AID 2061315); conditions: ALDH inhibition qHTS; series mostly up to 56 µM

SMILES | activation [1] | Potency [2] | Potency [3] | Potency [4]
COc1cc(C(=O)NCC2(N(C)C)CCCC2)cc(OC)c1OCc1ccccc1 | -8.11% | inactive | inactive | inactive
COc1cc(-c2cn(C3CCc4c(F)cccc4N(CC(F)(F)F)C3=O)nn2)ccc1-n1cnc(C)c1 (stereo not drawn) | 6.68% | inactive | inactive | inactive
CCNC(=O)N1CCCN(c2ccc(C(=O)NCCc3ccc(Cl)cc3Cl)cc2NC(=O)c2cccc(Cl)c2)CC1 | 1.91% | inactive | inactive | inactive
CCC(COC)n1nnc2c(Nc3ccc(OC)cc3C)nc(C)cc21 (stereo not drawn) | -5.25% | inactive | inactive | inactive
CCCSc1nc(NC2CC2c2ccc(F)c(F)c2)c2nnn(C3CC(OCCO)C(O)C3O)c2n1 (stereo not drawn) | 16.7% | inactive | 31.6 µM (active) | inactive
Cc1cccc(C)c1OCc1cc(C(=O)N2CCC(c3ccncc3)CC2)no1 | 0.955% | inactive | inactive | inactive
CC(C)(C)C1CCN(C(=O)n2ncc(C(O)(c3ccccc3)c3ccccc3)n2)CC1 | 6.21% | inactive | inactive | inactive
COc1ccc(CCc2nc3cc(-c4c(C)noc4C)ccc3n2C[C@H](C)N2CCOCC2)cc1Cl | 20.1% | inactive | inactive | inactive
CSc1ccc(C(=O)N[C@@H]2CCCC[C@@H]2NC(=O)CNC(=O)c2cc(C(F)(F)F)ccc2NC(=O)NC(C)C)cc1 | -22% | inactive | inactive | inactive
COc1ccccc1N1CCN(c2ncnc3n[nH]c(Br)c23)CC1 | 20.5% | inactive | inactive | inactive
CC(C)(C)c1ccc(CNC(=S)NCc2ccc(NS(C)(=O)=O)c(F)c2)cc1 | -6.68% | inactive | inactive | inactive
COC(=O)CCc1ccc(OCC(O)CNC(C)C)cc1 (stereo not drawn) | 13.4% and 16.7% | inactive | inactive | inactive
